Autophagy HCS = autophagy modulation, high-content screen; AID 463193; calls only at 10 µM (by protocol); 0.98% of 190,000 active; MEF GFP-LC3 puncta imaging; test concentration mostly 10 µM;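 active = percentage of spot-positive cells more than 3 SD above its plate mean, without a fluorescence outlier flag or 80% toxicity; inconclusive = no clear call, values can overlap the other calls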;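 also: spot-positive cell cutoff set from DMSO-treated cells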
Insulin prom inh = TRM-6 insulin promoter activity inhibition. TRM-6 cells (human fetal islet line), insulin promoter-eGFP reporter, imaging; reporter expression induced with tamoxifen. 0.9% of 130,000 active. inhibition, % at 2 µM;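 active = inhibition above the mean plus 3 SD, with well images judged a real hit on visual review, cut at about 60% in these data, passing the limit was not always enough; inconclusive = inhibition over the cutoff but images rejected on review; inactive = inhibition not above the cutoff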
L major viab = inhibitors of Leishmania major promastigote growth; Leishmania major promastigotes, resazurin fluorescence viability; inhibition, % at 10 µM; 9% of 200,000 active; AID 1063; in the data active = inhibition above about 50%;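 also: promastigotes grown with compound for 44 hours at 28 °C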
Ins promoter up = MIN6 insulin promoter up-regulation | AID 1625 | 0.3% of 190,000 active | z-score at 5 µM | MIN6 insulin promoter-GFP reporter, high-content imaging; stronger effect = higher value;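 active = z-score above 3 at 5 µM with at least 500 cells counted in the well; inconclusive = wells under 500 cells, flagged as cytotoxic or low count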
WT yeast gro inh = growth inhibition of WT yeast, mitochondrial fusion screen; mitochondrial fusion phenotypic screen, WT strain; inhibition, % at 10 µM; 2.1% of 190,000 active; in the data active = inhibition above about 58%; tested in S. cerevisiae
Starred values were filed as active, the others as inactive; i = inactive; u = inconclusive; x = no result given; + = active, no number. The list is not random: actives were taken first. Their share in the collection is about 11%.

SMILES	Autophagy HCS	Insulin prom inh	L major viab	Ins promoter up	WT yeast gro inh
Cc1cccc(C2C3=C(Nc4[nH]n(-c5ccccc5)c(=O)c42)c2ccccc2C3=O)c1 (stereo not given)	+	-24.0	-9.9	-4.1	-3.2
Cc1cc(C)c(C(=O)COC(=O)c2ccc([N+](=O)[O-])o2)cc1C	i	25.0	-2.0	0.21	29.8
CC(C)N(CCNC(=O)c1oc(=O)c2ccccc2c1-c1ccccc1)Cc1ccco1	i	-28.6	7.0	-0.61	-8.9
CCOC(=O)N/N=C1\CCS(=O)(=O)c2ccc(Cl)cc21	x	x	x	0.79	x
Cc1cc(Cl)ccc1OCC(=O)NCCCn1ccnc1	i	0.0	-1.4	-0.19	15.9
COC(=O)C1=C(C)Nc2c(c(=O)n(C)c(=O)n2C)C1c1ccncc1 (stereo not given)	i	23.5	-3.5	0.13	-3.9
O=C(c1cccs1)N1CCN(CCCc2ccccc2)CC1	i	18.8	95.8*	0.07	3.0
O=C(CC12CC3CC(CC(C3)C1)C2)NC(=S)NCc1ccco1	i	-29.4	93.3*	0.33	73.4*
CC1(C)CC(=O)c2c(oc3cc(O)c(O)cc23)C1	i	24.1	84.4*	-1.03	-24.3
CCOc1ccc(NC(=O)C2CC(C)=C(C)CC2C(=O)O)cc1 (stereo not given)	i	-14.3	80.5*	0.1	0.9
Cc1ccccc1C(=O)N1CCN(c2ccc(NC(=O)c3ccco3)cc2Cl)CC1	i	84.6*	98.5*	-1.37	4.4
CCCCCc1c(C)nc(Nc2nc(C)c3cc(OC)ccc3n2)[nH]c1=O	i	x	98.7*	-1.49	-14.6
O=C(Nc1ccc2c(c1)OCO2)C1CCN(S(=O)(=O)c2cccs2)CC1	i	-5.3	10.2	-0.09	3.4
Fc1ccc(COc2cccc(CNCc3ccncc3)c2)cc1	i	x	95.7*	-2.23	9.3
CCOc1cc(N2CCOCC2)c(OCC)cc1NC(=O)COC(=O)c1cc2ccccc2cc1O	i	-3.9	62.1*	0.67	8.9
CCOc1ccccc1/C=N/NC(=O)CSc1n[nH]c(=O)[nH]c1=O	i	5.6	-1.1	0.91	-7.7
CCCCCC(=O)N/N=C/c1ccc(N(C)C)cc1	i	3.3	-4.2	-0.01	6.0
CCCc1nc(SCC(=O)N2CCCc3ccccc32)c2c(=O)n(C)c(=O)n(C)c2n1	x	x	42.1	-2.68	73.4*
CN(CCCC[C@H](CNCc1ccc(-c2ccccc2)cc1)N1C[C@H](c2ccccc2)N(CCc2ccc(Cl)c(Cl)c2)C(=O)C1=O)Cc1ccc(-c2ccccc2)cc1	x	x	x	0.6	x
Cc1onc(-c2ccccc2)c1C(=O)N1CCN(Cc2ccc3c(c2)OCO3)CC1	i	-20.0	-4.3	-0.58	-13.1
O=C(NCc1ccco1)c1cccc(S(=O)(=O)N2CCCCC2)c1	i	25.0	12.8	0.78	17.9
COc1cccc(CN2CCN(Cc3ccc4c(c3)OCCO4)CC2CCO)c1 (stereo not given)	i	x	69.7*	-0.21	-11.6
COC(=O)CCSCC(=O)N1N=C(c2ccc(OC)cc2)CC1c1cccc(OC)c1OC (stereo not given)	i	-180.0	6.5	0.09	-3.1
O=C(N/N=C/c1ccc([N+](=O)[O-])s1)c1ccncc1	i	x	100.4*	0.58	-12.4
CCOc1ccc(OCCOCCN2CCc3ccccc3C2)cc1	i	x	91.0*	-0.7	-3.7
SMILES	Autophagy HCS	Insulin prom inh	L major viab	Ins promoter up	WT yeast gro inh
Cc1cccc(C)c1Nc1c(-c2ccccn2)nc2ccccn12	i	25.0	100.3*	-0.97	67.6
COc1ccc(-c2cc(C(F)F)n3ncc(C(=O)Nc4c(C)n(C)n(-c5ccccc5)c4=O)c3n2)cc1	i	23.5	0.1	x	1.6
CCN1C(=O)/C(=C\c2ccc(F)cc2)N=C1SCC(=O)NCc1ccco1	i	x	9.7	-0.02	-19.1
CCC(C)c1ccc(OCCN2CCCC2)cc1 (stereo not given)	i	16.7	96.2*	x	26.1
Cc1[nH]c2ccccc2c1C(c1ccccn1)N1CCCC1 (stereo not given)	i	x	20.4	-0.07	-11.5
Cc1c(Cl)ccc2c1NC(=O)[C@]21N[C@@H](Cc2ccccc2)[C@H]2C(=O)N(c3ccc(F)cc3)C(=O)[C@H]21	i	-5.6	35.0	0.29	11.9
CCOC(=O)c1c(NC(=O)CCN2CCOCC2)sc2c1CC(C)(C)OC2	i	38.5	-4.7	-0.97	-24.3
CCN1C(=O)C(CC(=O)Nc2ccc(OC)cc2)N(CCCN2CCN(c3ccc(OC)cc3)CC2)C1=S (stereo not given)	i	-13.3	72.2*	-1.28	-6.0
S=C(Nc1ccccc1)N1CCN(C/C=C/c2ccccc2)CC1	i	x	39.4	0.36	23.0
O=S(=O)(CCSc1ccccn1)c1nc2ccccc2s1	+	53.9	31.5	1.18	-2.5
Cc1cc(C(=O)Nc2ccc(S(=O)(=O)N3CCCC3)cc2)cs1	i	15.4	72.8*	-0.38	-8.0
COc1ccc(CCN=C(NS(=O)(=O)c2ccc(Cl)cc2)c2ccccc2)cc1	i	x	65.7*	-0.7	23.7
COc1cccc(-c2nnc(SCC(=O)Nc3ccc(OC)c(OC)c3)n2N)c1	i	x	-5.5	0.04	-4.9
Cc1cc(C)n2nc(C(=O)N/N=C/c3cccs3)nc2n1	i	x	-5.1	0.03	-2.8
CCCCn1c(=N)n(CC(O)COc2ccc(C)cc2)c2ccccc21 (stereo not given)	i	x	100.6*	x	13.0
O=[N+]([O-])c1ccc(Cl)cc1N1CCCCC1	+	x	0.8	-0.26	-10.9
Cc1ccc(NC(=O)c2sc3nc(C)nc(N4CCN(c5ccccn5)CC4)c3c2C)c(C)c1	i	-31.6	30.4	-1.68	37.7
CCc1ccc(NC(=S)N(CCCN2CCOCC2)Cc2ccco2)cc1	i	x	-1.4	-0.26	3.9
O=C(Nc1cc(Sc2nc3ccccc3s2)cc([N+](=O)[O-])c1)c1ccccc1F	i	16.7	27.7	-0.8	15.8
Fc1ccc(-c2csc3[n+]2CCS3)cc1	i	50.0	1.8	x	69.9*
Cc1cc(Br)ccc1S(=O)(=O)n1ccnc1C	i	x	84.1*	0.32	-2.4
Cc1cccc(N2C(=O)CC(c3ccc(F)cc3)C3=C2COC3=O)c1 (stereo not given)	i	-26.7	-4.5	0.57	-11.4
CC(=O)Nc1ccc(/C=N/NC(=S)NC(C)C)cc1	i	50.0	-8.4	-0.15	-0.5
CCN(CC)CCOC(=O)c1ccc(NC(=O)c2cn(-c3ccccc3)nc2-c2cccs2)cc1	i	0.0	22.4	-0.88	89.8*
COc1ccc(Cl)cc1N(CC(=O)Nc1cccc(SC)c1)S(C)(=O)=O	i	51.7	61.5*	x	-25.2
SMILES	Autophagy HCS	Insulin prom inh	L major viab	Ins promoter up	WT yeast gro inh
CCCN(CCC)C(=O)Cn1c(=O)n(CCCCCC(=O)Nc2ccccc2)c(=O)c2sccc21	i	x	-5.9	0.16	13.8
O=C(CSc1nnc(-c2cccnc2)s1)Nc1ccc(C(=O)O)cc1	i	x	-4.8	0.65	-20.0
CCc1nc(SCc2nc3ccccc3[nH]2)c2oc3ccccc3c2n1	i	43.8	24.0	0.48	74.1*
Cc1noc(C)c1COc1cccc(C(=O)NCc2cccc(Cl)c2)c1	i	-20.0	73.0*	0.26	38.4
Cc1ccccc1C(=O)Nc1sc(C)c(C)c1C(=O)c1ccccc1	i	x	5.3	0.15	22.3
COCCOC(=O)N/C=C\c1nc2ccccc2c(=O)[nH]1	i	14.3	4.2	0.06	5.3
CN(C(=O)COC(=O)CCc1c[nH]c2ccccc12)C(c1ccccc1)c1ccccc1	i	x	-3.5	0.88	11.8

High-throughput results deposited in PubChem by several laboratories.
